Measurements: PubChem BioAssay (Tox21)
Records with an inconclusive call do not appear. Where a call stands in place of a potency, no number is given. The source made the active and inactive calls. Calls follow the shape of the full dose curve.

Assay: qHTS assay to identify small molecule agonists of the AP-1 signaling pathway (AID 1159526)
Details: ME-180 (cervical carcinoma) AP-1-bla reporter, beta-lactamase FRET ratio, 5 h; series mostly up to 76.8 µM
With `c1ccc2[nH]ccc2c1` the Potency was “inactive”.
In the case of `CCCCC(CC)COC(=O)/C=C/c1ccc(OC)cc1` (stereo not drawn), the Potency is reported as “inactive”.
With `COc1ccc2[nH]cc(CCNC(C)=O)c2c1` the Potency was “inactive”.
With `O=C(O)CCCCCCCC(=O)O` the Potency was “inactive”.
In the case of `NC(=O)NC1NC(=O)NC1=O` (stereo not drawn), the Potency is reported as “inactive”.
With `CCCC(CCC)C(=O)O` the Potency was “inactive”.
For `O=NO`, the Potency was “inactive”.
In the case of `Cc1noc(NS(=O)(=O)c2ccc(N)cc2)c1C`, the Potency is reported as “inactive”.
